PubChem BioAssay AID2235 (The Scripps Research Institute Molecular Screening Center, 2010)
Among all 320,000 compounds or so, about 2,800 (0.88%) were called active. For the sample, actives were picked, then their nearest neighbours and some compounds at random. A number with no mark means an inactive call.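 Rule for the calls: active = inhibition above the mean inhibition of all tested compounds plus 3 SD, computed separately for each screening campaign (cut at about 15% in these data); inactive = the rest.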

biological target: Serine/threonine-protein phosphatase PP1-alpha catalytic subunit (Homo sapiens) (UniProt P62136); assay: inhibition of human PP1 catalytic subunit – biochemical, fluorescence, OMFP substrate, single point, counter-screen for PP5 inhibitor project, primary screen (AID 2235); details: purified PP1alpha, at 6.7 µM, active compounds read high
Sequence (P62136 whole entry, looked up): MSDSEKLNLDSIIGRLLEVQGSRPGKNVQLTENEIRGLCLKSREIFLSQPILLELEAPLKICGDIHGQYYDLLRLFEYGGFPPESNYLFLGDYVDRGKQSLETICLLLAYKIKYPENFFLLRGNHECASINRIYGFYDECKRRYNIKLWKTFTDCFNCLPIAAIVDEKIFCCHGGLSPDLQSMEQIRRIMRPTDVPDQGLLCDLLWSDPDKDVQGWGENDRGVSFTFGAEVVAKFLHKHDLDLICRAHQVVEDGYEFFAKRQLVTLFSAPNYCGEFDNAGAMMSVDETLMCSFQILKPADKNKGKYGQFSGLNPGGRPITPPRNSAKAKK

**Q.** With CCCCn1c(N)c(N(CCOC)C(=O)c2cccc(OCc3ccccc3)c2)c(=O)[nH]c1=O as the compound, how does the inhibition read?
**A.** The inhibition was -1.96%.

**Q.** How did the inhibition turn out when C=CCOC(=O)C1=C[C@@H](c2ccc3c(c2)OCO3)C[C@@H](OCCCCO)O1 was run?
**A.** The inhibition was 5.48%.

**Q.** Cc1ccc(CSCC2Nc3ccc(C(=O)N4CCN(c5ccc(F)cc5)CC4)cc3NC2=O)cc1 (stereo not drawn) was tested. Which inhibition did it give?
**A.** The inhibition was 17.7% (active).

**Q.** Which inhibition does the source give for O=C(CSc1nnnn1-c1ccc(O)cc1)N1N=C(c2ccc3ccccc3c2)CC1c1ccccc1 (stereo not drawn) here?
**A.** The inhibition was -3.09%.

**Q.** For CCOc1ccc(C(O)Cn2c(=N)n(CCN3CCCCC3)c3ccccc32)cc1 (stereo not drawn), which inhibition is on record?
**A.** The inhibition was 0.66%.

**Q.** Which inhibition does the source give for Cc1ccccc1-n1c(SCC(=O)Nc2cccc3ccccc23)nc(O)cc1=O here?
**A.** The inhibition was 15.6% (active).

**Q.** Which inhibition does the source give for O=C(Nc1ccc(C(=O)O)cc1)/C(=C/c1ccc([N+](=O)[O-])cc1)NC(=O)c1ccccc1 here?
**A.** The inhibition was -0.04%.

**Q.** With COc1cc(C(C(=O)NC2CCCC2)N(Cc2ccccc2)C(=O)c2snc(C(N)=O)c2N)ccc1O (stereo not drawn) as the compound, how does the inhibition read?
**A.** The inhibition was -0.55%.

**Q.** How did the inhibition turn out when CCOC(=O)c1c(S(=O)(=O)Nc2ccc(CN3CCC(C)CC3)cc2)c(C)n(C)c1C was run?
**A.** Its inhibition is 2.36%.

**Q.** CS(=O)(=O)c1ccc2c(c1)SC1=NC(=O)/C(=C/c3ccco3)C(=N)N12 was tested. Which inhibition did it give?
**A.** Its inhibition is 24.5% (active).

**Q.** With O=c1cc(O)nc(SCc2ccccc2Cl)[nH]1 as the compound, how does the inhibition read?
**A.** Its inhibition is 3.47%.

**Q.** Which inhibition does the source give for CCOc1ccc(-c2n[nH]c(=S)n2/N=C/c2cc3c(cc2[N+](=O)[O-])OCO3)cc1 here?
**A.** Its inhibition is 1.23%.

**Q.** Which inhibition does the source give for O=C(O)c1cccc(NC(=O)c2cc(-c3cccc(Cl)c3)nc3ccccc23)c1 here?
**A.** The inhibition was 8.21%.

**Q.** For COc1cc(NC(=O)COC(=O)c2cnc(C)cn2)c(C)cc1[N+](=O)[O-], which inhibition is on record?
**A.** The inhibition was -3.47%.

**Q.** Cc1ccc(C)c(NC(=O)CSc2nc3c(oc4ccccc43)c(=O)n2-c2ccccc2)c1 was tested. Which inhibition did it give?
**A.** The inhibition was 10.1%.

**Q.** How did the inhibition turn out when CSc1ccc(/C=N\NC(=O)COc2ccc(Cl)cc2Br)cc1 was run?
**A.** The inhibition was 45.6% (active).

**Q.** Which inhibition does the source give for Cc1cc(C(=O)OCC(=O)NCc2ccco2)c(C)n1-c1ccccc1 here?
**A.** The inhibition was -0.54%.

**Q.** Which inhibition does the source give for Cc1cc(C)c(-c2csc(NC(=O)CCCc3nc4ccccc4c(=O)[nH]3)n2)c(C)c1 here?
**A.** Its inhibition is 1.77%.

**Q.** How did the inhibition turn out when O=C(/C=C/c1ccco1)Nc1cccc(-c2nc3ccccc3[nH]2)c1 was run?
**A.** The inhibition was -1.53%.

**Q.** Cc1ccc(-c2cc(C(=O)Nc3nn[nH]n3)c3ccccc3n2)c(C)c1 was tested. Which inhibition did it give?
**A.** The inhibition was 21.8% (active).

**Q.** Which inhibition does the source give for Cc1ccc(NC(=O)Nc2cccc(C(F)(F)F)c2)nc1 here?
**A.** The inhibition was 2.27%.

**Q.** For COC(=O)/C(C#N)=C/c1occc1C, which inhibition is on record?
**A.** Its inhibition is -1.37%.

**Q.** Which inhibition does the source give for N#Cc1ccc(C(=O)OCC(=O)NC(=O)NC2CCCCC2)cc1 here?
**A.** Its inhibition is 0.62%.

**Q.** How did the inhibition turn out when C[N+](C)(C)CCOP(=O)([O-])OC[C@H](O)CO was run?
**A.** The inhibition was -5.96%.

**Q.** Which inhibition does the source give for CS(=O)(=O)N(CC(=O)N1CCN(c2cccc(Cl)c2)CC1)c1ccccc1 here?
**A.** Its inhibition is -1.41%.

**Q.** COc1ccc(NC(=S)SC)cc1OC was tested. Which inhibition did it give?
**A.** The inhibition was -7.31%.

**Q.** CCCCCCCCCCOC(=O)Cn1c(COc2cccc(OC)c2)[n+](C)c2ccccc21 was tested. Which inhibition did it give?
**A.** The inhibition was 33% (active).

**Q.** For CCOC(=O)COn1c(=O)c(-c2ccc(OCC)cc2)[n+]([O-])c2ccccc21, which inhibition is on record?
**A.** Its inhibition is -1.29%.

**Q.** With O=C(/C=C/c1ccc(F)cc1)NCCNC(=O)/C=C/c1ccc(F)cc1 as the compound, how does the inhibition read?
**A.** The inhibition was -0.56%.

**Q.** Which inhibition does the source give for COc1ccc(CN(C)C(=O)c2cc(-c3ccc(C)cc3C)nc3ccccc23)c(OC)c1OC here?
**A.** Its inhibition is 1.42%.

**Q.** For Cc1ccc(C)c(Cn2cnc3c(oc4ccccc43)c2=O)c1, which inhibition is on record?
**A.** The inhibition was 1.24%.

**Q.** COc1ccc(CN2CCNC(=O)C2CC(=O)NCc2cn[nH]c2-c2ccccc2)c(F)c1 (stereo not drawn) was tested. Which inhibition did it give?
**A.** The inhibition was 3.63%.

**Q.** CCOc1ccc(S(=O)(=O)NCc2ccc3c(c2)OCO3)cc1C was tested. Which inhibition did it give?
**A.** Its inhibition is 1.37%.

**Q.** For Brc1ccc(C2=CC(c3ccco3)n3ncnc3N2)cc1 (stereo not drawn), which inhibition is on record?
**A.** The inhibition was 0.45%.

**Q.** Which inhibition does the source give for NC(=O)c1ccsc1NC(=O)c1ccco1 here?
**A.** Its inhibition is 1.47%.

**Q.** How did the inhibition turn out when CC(=O)NCc1ccc(-c2csc(NC(=O)CCCc3nc4ccccc4c(=O)[nH]3)n2)cc1 was run?
**A.** Its inhibition is -1.25%.

**Q.** How did the inhibition turn out when Cc1cc(N2C(=O)C(O)=C(C(=O)c3ccc(C)o3)C2c2ccc(OCc3ccccc3)cc2)no1 (stereo not drawn) was run?
**A.** The inhibition was 26.8% (active).

**Q.** For Cc1ccc(NC(=O)NC(=O)N(C2CCCCC2)S(=O)(=O)c2ccccc2)cc1, which inhibition is on record?
**A.** Its inhibition is 0.85%.

**Q.** For CCOC(=O)c1nn(-c2cccc(C)c2)cc1C(=O)c1ccccc1, which inhibition is on record?
**A.** The inhibition was 1.33%.

**Q.** O=C1OC(c2ccc(Cl)cc2)=N/C1=C\c1cccnc1 was tested. Which inhibition did it give?
**A.** The inhibition was -0.8%.

**Q.** How did the inhibition turn out when Cc1nc2cccnc2nc1C was run?
**A.** Its inhibition is 2.22%.

**Q.** For OCCCN1c2ccccc2Nc2nnc(-c3ccccc3)cc21, which inhibition is on record?
**A.** Its inhibition is 21.4% (active).

**Q.** With CCc1ccc(-c2nn(-c3ccccc3)cc2CSC(=N)N)cc1 as the compound, how does the inhibition read?
**A.** The inhibition was 16.1% (active).
